For 174 sequences, binding signal results are on record in PMC6212790, “How bacterial xenogeneic silencer rok distinguishes foreign from self DNA in its resident genome”.

Over roughly 33,000 sequences, “e-score” has its median near -0.037; the highest 2% begin near 0.34. This excerpt belongs to a sample that is enriched for the highest values.

The test addresses T1, GST-Rok (full length) (Bacillus subtilis subsp. subtilis str. …, UniProt O34857 1-191).
T1 sequence: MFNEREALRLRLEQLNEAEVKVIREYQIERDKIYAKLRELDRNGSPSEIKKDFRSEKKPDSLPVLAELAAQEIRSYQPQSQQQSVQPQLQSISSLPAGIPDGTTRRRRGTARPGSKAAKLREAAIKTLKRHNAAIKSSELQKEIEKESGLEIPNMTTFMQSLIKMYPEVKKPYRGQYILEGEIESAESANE
The test can be described thus: protein binding microarray; Rok is a gene silencer of Bacillus subtilis; high values mean tight binding. As to conditions: protein: recombinant; tags: GST (pTH5325, pDEST15-Magic modified); dsDNA, one strand shown. The method in brief: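 Every oligonucleotide joins a 25-mer constant primer to a 35-mer variable part drawn from a de Bruijn sequence of order 10, so each non-palindromic 8-mer appears at least 32 times and each palindromic 8-mer 16 times. The preference for every 8-mer is reported as a unitless, rank-based enrichment score (E-score). This score spans 0.5 for the most favored 8-mer to −0.5 for the most disfavored.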
With ATAATTTC, the binding signal was found to be 0.351 E-score.

Take ACTAATAC: the binding signal is 0.265 E-score.

Turning to ACTAGGCG, the binding signal stood at -0.156 E-score. With GTATATGA the figure was 0.216 E-score.

Regarding ACATAGTC, the binding signal worked out at 0.114 E-score.

Regarding CTAATGAA, the binding signal is 0.0765 E-score. With TCTCTGCA the figure was 0.0197 E-score; with CACATGTA, 0.284 E-score. In the case of CTAAATAA, the binding signal was 0.251 E-score. For GTACCTAA the value was 0.132 E-score.

For the sequence AGATATCC, the binding signal stood at -0.0591 E-score. With AACTATCA the figure was 0.417 E-score; with CACTCTCA, -0.109 E-score. For GATAGTTA the value was 0.391 E-score; for GTCTAGCA, -0.0242 E-score. With ACTATAGG the figure was 0.0843 E-score; with GATTATAA, 0.208 E-score; with AGGCGTGC, -0.13 E-score. GCCGTGAC: the binding signal came out at -0.176 E-score. With ATGAAGTC, the binding signal worked out at -0.0225 E-score. For ACGAGAAA the value was -0.0804 E-score; for AGTCATAC, 0.018 E-score. Take CCCGTTCA: the binding signal came to -0.154 E-score. For GAATATCA the value was 0.18 E-score; for CTACCTAG, 0.235 E-score; for GACCAGTA, 0.0441 E-score. In the case of AAACTATA, the binding signal turned out to be 0.396 E-score.

With AGTAGTTC, the binding signal was determined as 0.413 E-score.

On to ACGAACGA, for which the binding signal is -0.116 E-score.

Take ATAGTAGA: the binding signal turned out to be 0.346 E-score. With CCGATCCG the figure was -0.19 E-score; with CGATATTC, 0.194 E-score; with GAAGTAGC, 0.182 E-score. For GAATCTCC the value was 0.00693 E-score.

On to ACGTGCTA, for which the binding signal turned out to be 0.0361 E-score. As to AGTATAGA, the binding signal is 0.159 E-score. With GCTCCATA the figure was 0.0969 E-score; with ACATGTTG, -0.0393 E-score. With AAAAGTTC the figure was 0.114 E-score.

Consider AGTACTGG, for which the binding signal was 0.156 E-score.

As to AGGGTGAA, the binding signal was -0.17 E-score. For AAGTCGAT the value was 0.0686 E-score; for AACCATCC, -0.0159 E-score. For AAGTGGAG the value was -0.191 E-score; for ACCTAGTA, 0.292 E-score; for GTGCCAAA, -0.127 E-score. Consider GGCTCTAA, for which the binding signal came out at 0.0778 E-score. As for CGACGCAA, the binding signal came to 0.0906 E-score. For AGGATTTA the value was 0.0716 E-score; for CTAATGAC, -0.05 E-score; for AACTACTA, 0.474 E-score. With ATTACGAG the figure was 0.154 E-score. With AACTAAAC the figure was 0.138 E-score; with CATATTAA, 0.268 E-score.

With CTAGTATC, the binding signal was found to be 0.241 E-score. With ATCCTAAG the figure was -0.0403 E-score; with GTATGTGA, 0.247 E-score; with ACAGAAGG, -0.105 E-score. With CAAATCTA the figure was 0.377 E-score. With AGTGGTCC the figure was -0.177 E-score. As for AGCTTAGG, the binding signal amounted to 0.072 E-score. For ATTAACCG the value was 0.0492 E-score. With ACATGTAT the figure was 0.167 E-score; with TACCAAAA, 0.165 E-score.

Regarding AACATATA, the binding signal was 0.257 E-score.

Consider AAGATGAC, for which the binding signal worked out at 0.0776 E-score. With AGTTTGTA the figure was 0.391 E-score; with ATTATATC, 0.377 E-score.

Consider TACTAGTA, for which the binding signal is 0.45 E-score. For ATATAATA the value was 0.452 E-score. For GCTTCAAC the value was 0.127 E-score. With GAATAGAA the figure was 0.101 E-score; with CCACTACA, 0.0814 E-score; with CAAGAAAA, -0.0182 E-score.

With GACGATGA, the binding signal was -0.103 E-score. For CCACTATA the value was 0.162 E-score; for GTTAGTTA, 0.258 E-score. For TACCATAA the value was 0.336 E-score; for AACTAGAT, 0.369 E-score; for AGTAGTAT, 0.405 E-score. For CGTGCGGA the value was -0.0584 E-score; for CGAGGCCA, -0.199 E-score; for ACTAGAAC, 0.296 E-score. In the case of ACATTGTA, the binding signal turned out to be 0.222 E-score. On to GCCATCTA, for which the binding signal was 0.0099 E-score.

With ACGAGCTA, the binding signal is -0.107 E-score. With CGCCCTAC the figure was -0.152 E-score; with CAAGTATA, 0.204 E-score; with CATATTTA, 0.324 E-score.

With ATGCTTCG, the binding signal worked out at -0.00471 E-score. As for CTTAAGTA, the binding signal was 0.281 E-score.

Turning to ACTAGTAA, the binding signal was found to be 0.382 E-score. For GGTATATA the value was 0.386 E-score. For GCTGAAAA the value was -0.146 E-score. With GGGAAGTA the figure was 0.17 E-score; with CGGCTATC, -0.0522 E-score; with AGAAGATG, 0.193 E-score.

In the case of AGTATCTG, the binding signal worked out at 0.189 E-score. With AACTAGTC, the binding signal was 0.206 E-score. With TAGTAACA the figure was 0.366 E-score. For AACTACGC the value was 0.201 E-score; for GCATAGGC, -0.0277 E-score. With ACCACTAG the figure was 0.0844 E-score; with TAATTCTA, 0.345 E-score; with ATACTAAC, 0.199 E-score.

On to CAGAATAG, for which the binding signal turned out to be 0.106 E-score.

Take GGATATAA: the binding signal was 0.271 E-score. For ATAATTTG, the binding signal was 0.284 E-score.

With ACTGCCAC, the binding signal stood at -0.0928 E-score. Regarding AGTCAAAA, the binding signal is 0.108 E-score. For ATAGAAAA the value was 0.324 E-score.

In the case of GTAAATTA, the binding signal was 0.383 E-score. For ATGTAGAG the value was 0.199 E-score; for GCAGCTTA, -0.093 E-score. Turning to ACGTAAAG, the binding signal was 0.0236 E-score. As for AATGTAGG, the binding signal came out at 0.174 E-score. Turning to CGGTAAAA, the binding signal stood at 0.278 E-score. With CTAACGAG the figure was 0.0146 E-score; with ATAGGTGA, 0.0572 E-score. For TGTAGAAA the value was 0.396 E-score; for CGAAACTA, 0.446 E-score. With GAAGCAAC the figure was 0.0226 E-score; with CCAAAAAG, -0.177 E-score; with ATGTAGAC, 0.257 E-score. Regarding AACGGTTC, the binding signal was 0.108 E-score. For AGTAGGTG the value was 0.174 E-score.

Regarding ATAATAAT, the binding signal worked out at 0.372 E-score. Consider CGCTATTA, for which the binding signal is 0.211 E-score. For CTTACAAG the value was -0.114 E-score; for AATTCTAA, 0.252 E-score. Turning to ATTTAGTG, the binding signal came to 0.166 E-score. With GAGATATA the figure was 0.157 E-score; with CAGATAGA, 0.172 E-score; with TTGGTAAA, 0.217 E-score. For GAACTAGC the value was 0.176 E-score; for AATAAATA, 0.345 E-score. Consider CTATACCA, for which the binding signal is 0.258 E-score.

For GCAGACGC, the binding signal was -0.181 E-score. With AAGTTGAT the figure was 0.0883 E-score; with CTTGTCTC, 0.0221 E-score. In the case of AGAGACTA, the binding signal is 0.093 E-score. GTTATATA: the binding signal is 0.296 E-score. With ACGGTAGT the figure was 0.373 E-score; with CATACCGC, -0.0931 E-score; with ATTCTACA, 0.42 E-score.

As for GAGTTATA, the binding signal was 0.222 E-score.

Consider AACTACAA, for which the binding signal came to 0.34 E-score. With CTATCTAA the figure was 0.264 E-score; with ACATATGT, 0.401 E-score.

As to CTAGTTCA, the binding signal was 0.152 E-score. For GGTAACTA the value was 0.305 E-score. With CGGAGGAA the figure was -0.194 E-score; with TGCTAGAA, 0.387 E-score; with AGAAGCTA, 0.0762 E-score. With TAGTAATA, the binding signal was 0.408 E-score.

GATATTAC: the binding signal came to 0.364 E-score. With AGTCAGCC the figure was -0.00495 E-score; with AGATATCT, 0.399 E-score. With GATACTAA the figure was 0.307 E-score; with AATTAATA, 0.256 E-score; with AATTTTAC, 0.355 E-score. With ACAGAGGC the figure was -0.125 E-score; with AGACTAAA, -0.0347 E-score.

CATACTAA: the binding signal stood at 0.125 E-score.

On to AATACTGT, for which the binding signal turned out to be 0.171 E-score. With AATAAGAA the figure was 0.209 E-score; with ATAACACG, 0.22 E-score. With ATATATCA the figure was 0.398 E-score; with AAAATATA, 0.417 E-score; with GCGACTTA, 0.0295 E-score.

For ATAGTCTC, the binding signal came to 0.0365 E-score. With CTTAGTAC the figure was 0.206 E-score; with AAATACAT, 0.348 E-score. With AGAAGTAT the figure was 0.334 E-score.
